Compound activity as filed in PubChem.
Only a selection was taken, and hits are over-represented in it overall.
mcGAS MS inh: mouse cGAS inhibition by mass spec. Q8C6L5. recombinant mouse cGAS, cGAMP by RapidFire MS. inhibition, % at 12.5 µM. 130,000 tested, 0.18% active. AID 1259397;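 active = inhibition of cGAS enzyme activity at or above 60%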;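 also: enzyme stimulated by 45 bp dsDNA with ATP and GTP substrates; cGAMP share of summed cGAMP plus half ATP and half GTP signals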
Target sequence (Q8C6L5 whole entry, looked up): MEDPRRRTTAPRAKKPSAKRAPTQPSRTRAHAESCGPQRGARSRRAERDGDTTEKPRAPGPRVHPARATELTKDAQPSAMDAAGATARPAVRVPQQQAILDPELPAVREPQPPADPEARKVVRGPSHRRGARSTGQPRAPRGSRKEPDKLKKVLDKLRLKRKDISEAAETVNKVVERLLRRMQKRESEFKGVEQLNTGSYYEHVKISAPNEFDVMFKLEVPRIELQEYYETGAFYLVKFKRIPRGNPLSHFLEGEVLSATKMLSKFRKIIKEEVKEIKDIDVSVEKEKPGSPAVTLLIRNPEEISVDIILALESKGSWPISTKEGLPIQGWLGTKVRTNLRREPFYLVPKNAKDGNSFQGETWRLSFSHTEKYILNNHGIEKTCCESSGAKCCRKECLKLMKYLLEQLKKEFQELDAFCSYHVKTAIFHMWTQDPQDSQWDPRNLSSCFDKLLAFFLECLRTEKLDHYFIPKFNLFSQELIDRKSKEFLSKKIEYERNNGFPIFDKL
Starred values were filed as active, the others as inactive; ! = a repeat was not active.

SMILES	mcGAS MS inh
CC1CCC2(CC1)NC(=O)N(CC(=O)NCC(F)(F)F)C2=O (stereo not drawn)	-5
COc1ccc(S(=O)(=O)NCCNc2nc(C)nc3sccc23)cc1	-4
NC(=O)c1ncn2c(C(=O)N3CCCC3c3ccc4c(c3)OCCO4)cc(-c3ccccc3)nc12 (stereo not drawn)	-8
Cc1ccc(C2OCCCC2CNC(=O)Cc2ccc(C)nc2)cc1 (stereo not drawn)	-6
O=C(Nc1cnn(C23CC4CC(CC(C4)C2)C3)c1)c1cc(-c2ccccc2)on1	1
O=C(O)c1ccc(-n2c(C3C4CCCCC43)n[nH]c2=S)cc1 (stereo not drawn)	-6
O=C(C1CCCN(S(=O)(=O)N2CCOCC2)C1)N1CCCCCC1 (stereo not drawn)	-7
CCOC(=O)C=C1SCC(=O)N1CC(=O)OCC	-8
O=c1cc(-c2ccccc2)n2c(=S)[nH]nc2[nH]1	68*
O=S(=O)(c1ccc(C(F)(F)F)cc1)N1CCN(CC(O)c2ccccc2)CC1 (stereo not drawn)	-5
CCN(CC)S(=O)(=O)c1ccc(NN=C2C=C(C)CC(C)(C)C2)nc1	-15
CCOC(=O)CN1C(=O)CSC1=CC#N	82*
CC(Nc1ccc(Cl)cc1Cl)C(=O)O (stereo not drawn)	31
COc1ccc(N2CCN(C(=O)C3CC=CCC3C(=O)NCCNc3cccc4ccccc34)CC2)cc1 (stereo not drawn)	0
COc1ccc(NS(=O)(=O)c2cc(C)ccc2C)cc1OC	-9
CN(C)c1cc(C(=O)NC(c2ccccc2)C2CCCC2)ccn1 (stereo not drawn)	-17
Cc1nc2nc(C)c(Br)c(=O)n2[nH]1	69*
CCOc1ccc(C(C)NC(=O)c2ccno2)cc1OCC (stereo not drawn)	-23
COc1cc(C=C2SC(=S)NC2=O)cc(OC)c1	-5
S=c1nc(-c2ccccc2)[nH]n1CN1CCc2ccccc2C1	77*
Cc1nc(CN(C)C(=O)c2cn[nH]c2-c2ccccc2Cl)cs1	-7
Clc1ccc2c(-n3ccnc3)ccnc2c1	67*
O=C(CNC(=O)c1ccc(Br)o1)NCC(F)(F)F	-3
CC(C)C(NS(=O)(=O)c1ccccc1)C(=O)N1CCN(c2cccc(Cl)c2)CC1 (stereo not drawn)	60*
COC(=O)Oc1cc2oc(=O)sc2cc1Br	2
SMILES	mcGAS MS inh
Cc1cc(C)c2[nH]c(=O)c(CN3CCC4(CCOCC4)CC3)cc2c1	-48
CCOC(=O)C1=C(C)NC(C)=C(C(=O)OC)C1c1cccc([N+](=O)[O-])c1 (stereo not drawn)	-13
CCC(=O)C(C#N)c1nnc(-c2ccccc2)s1 (stereo not drawn)	95*
N#Cc1c(C2CCOC2)cc(-c2ccc(O)cc2)nc1N (stereo not drawn)	-14
NC(Cc1ccc(O)cc1)C(=O)O (stereo not drawn)	-3
COCCN1CCc2c(C)c(C#N)c3nc4ccccc4n3c21	-2
O=C1NC(=S)SC1=Cc1cccnc1	19
Cc1ccc(-c2cc(C(=O)Nc3cnn(C45CC6CC(CC(C6)C4)C5)c3)no2)cc1	6
CCOC(=O)Oc1cc2oc(=O)sc2cc1Br	74*
COc1ccc(CCC(=O)N2CCN(Cc3nnc(C4CC4)o3)CC2)cc1	94*
Cc1cc(O)cc(=O)n1CC(=O)N1CCCCC1c1cc2ccccc2[nH]1 (stereo not drawn)	-32
CSc1sc(C(C)=O)c(N)c1-c1ccc(Cl)cc1	-8
Cc1cc(O)c(-c2ccn[nH]2)c(=O)o1	-3
CCCc1nnc2sc(-c3cc(C(C)C)[nH]n3)nn12	-29
O=C(Nn1cnc2c(cnn2-c2ccc(F)cc2)c1=O)c1ccc2c(c1)OCO2	-3
Cn1c(-c2ccccc2)nnc1C(C#N)C(=O)C1CC=CCC1 (stereo not drawn)	11
CCOC(=O)c1sc(SC#N)c(C#N)c1C	-2
CC1=C(c2ccccc2)[N+](=O)C2(CCCC2)N1[O-]	64*
Cc1cc(F)ccc1C(=O)N(Cc1ccsc1)CC1CCCO1 (stereo not drawn)	-8
CN(Cc1ccccc1)C1CCCN(Cc2cccc3cnccc23)C1 (stereo not drawn)	-11
